# Source: the supplement of paper PMC10646978
# ± gives the standard deviation.
# Tests used:
# Settings in all cases: modulator concentration 10 µM
# [1] = system: RAW-Dual (murine macrophage reporter line); assay: NF-kB reporter (SEAP) activity fold change vs agonist alone; higher = enhanced NF-kB activity
# In short: (§1)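 Compound reached 10 μM final in each well by pin transfer, onto RAW-Dual murine macrophage reporter cells seeded at 50 000 per well in 384-well plates. After 1 hour at 37 °C, the cells were stimulated overnight with a PRR agonist. SEAP in the supernatant was read with QUANTI-Blue at 620 nm absorbance for NF-κB, and Lucia luciferase was read with QUANTI-Luc luminescence for IRF. Each signal was turned into fold change against the mean agonist-only control on the same plate, and two replicate plates were averaged with propagated errors.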
# [2] = system: RAW-Dual (murine macrophage reporter line); assay: IRF reporter (Lucia luciferase) activity fold change vs agonist alone; higher = enhanced IRF activity
# In short: as §1
# [3] = system: RAW-Dual (murine macrophage reporter line); assay: viability score (confluency relative to resting cells, overnight) (fraction); higher = more viable, active = viable (0.7 or more)
# In short: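 A compound met the cutoff when both of two confluency masks exceeded 70% of resting cells. Those masks were made with IncuCyte software from IncuCyte images of RAW-Dual macrophages treated overnight at 10 μM final. This is the basis of the viability score, which is confluency relative to resting cells.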
# [4] = agonist: CpG ODN 1826 0.5 ug/mL
Structure (SMILES),"NF-kB reporter [1, 4]",NF-kB reporter ([1]; agonist: LPS 0.1 ug/mL),NF-kB reporter ([1]; agonist: MPLA […]),IRF reporter ([2]; agonist: 3'3'-cGAMP 10 ug/mL),IRF reporter ([2]; agonist: LPS 0.1 ug/mL),IRF reporter ([2]; agonist: MPLA […]),viability score [3]
COc1ccc2oc(=O)c(C(=O)Nc3ccc(C(=O)O)cc3)cc2c1,0.909 ± 0.054,1.02 ± 0.1,0.953 ± 0.08,1.08 ± 0.035,1.17 ± 0.11,0.959 ± 0.13,0.987 (active)
CCCCCCC=CCCCCCCCc1cccc(O)c1C(=O)O,0.897 ± 0.067,0.987 ± 0.069,0.96 ± 0.029,0.774 ± 0.043,0.991 ± 0.12,1.06 ± 0.14,1 (active)
O=C(NN=Cc1ccc([N+](=O)[O-])o1)c1ccc(O)cc1,2.16 ± 0.17,1.49 ± 0.097,1.62 ± 0.066,0.956 ± 0.063,1.77 ± 0.18,1.22 ± 0.22,0.938 (active)
COc1ccccc1C(=O)Nc1cnc(N2CCN(c3ccccn3)CC2)nc1,0.887 ± 0.038,1.02 ± 0.12,1.2 ± 0.066,0.913 ± 0.086,0.991 ± 0.21,1.12 ± 0.43,0.877 (active)
O=C(CSC1CC(=O)N(c2ccc(C(=O)O)cc2)C1=O)Nc1ccc(F)cc1 (centres undefined),0.998 ± 0.081,0.967 ± 0.14,1.52 ± 0.53,0.578 ± 0.021,1.25 ± 0.15,1.38 ± 0.22,1.01 (active)
COC(=O)C1=C(C)N(Cc2ccccc2)C(=O)C1,1.06 ± 0.17,1.1 ± 0.14,0.984 ± 0.18,0.96 ± 0.039,1.32 ± 0.15,1.42 ± 0.3,0.623 (inactive)
c1ccc(-n2nnnc2SCc2ccc3c(c2)OCO3)cc1,1.1 ± 0.096,1.22 ± 0.14,1.46 ± 0.096,0.785 ± 0.029,0.988 ± 0.11,1.13 ± 0.25,0.998 (active)
CC(C)C(=O)N1CCCc2ccc(NC(=O)COc3ccc4ccccc4c3)cc21,0.867 ± 0.07,1.44 ± 0.12,1.31 ± 0.071,0.771 ± 0.075,1.26 ± 0.092,1.54 ± 0.12,0.995 (active)
COc1nn(C)cc1C(=O)Nc1ccc(C(=O)NCCN2CCOCC2)cc1,1.02 ± 0.052,1.03 ± 0.083,0.893 ± 0.042,0.979 ± 0.049,1.28 ± 0.096,1.13 ± 0.23,0.994 (active)
CC(COc1ccccc1)N(CCCl)Cc1ccccc1.Cl (centres undefined),0.328 ± 0.025,0.177 ± 0.015,0.355 ± 0.012,0.053 ± 0.0051,0.0504 ± 0.0018,0.0594 ± 0.011,0.186 (inactive)
O=[N+]([O-])c1ccc(C=Nc2sc3c(c2-c2nc4ccccc4s2)CCCC3)cc1,0.94 ± 0.059,0.955 ± 0.059,0.983 ± 0.057,0.94 ± 0.04,1.2 ± 0.12,0.93 ± 0.089,1 (active)
O=C(Cn1ncccc1=O)N1Cc2cnc(N3CCOCC3)nc2C1,0.942 ± 0.082,1.1 ± 0.1,0.938 ± 0.042,0.956 ± 0.058,1.16 ± 0.21,1.09 ± 0.31,0.998 (active)
COc1cccc(CC(=O)Nc2ccc(CC(=O)N3CCC(O)CC3)cc2)c1,1.07 ± 0.35,1.06 ± 0.091,1.06 ± 0.074,0.884 ± 0.03,1.1 ± 0.13,1.37 ± 0.19,0.945 (active)
O=C(NN=Cc1c(O)ccc2ccccc12)c1ccccc1,1.48 ± 0.12,1.19 ± 0.08,1.12 ± 0.054,0.752 ± 0.11,1.23 ± 0.077,1.14 ± 0.12,0.979 (active)
Cc1ccc2[nH]c3nc(NN)nnc3c2c1,1.03 ± 0.079,0.929 ± 0.077,0.967 ± 0.024,0.913 ± 0.05,0.998 ± 0.077,0.836 ± 0.071,1 (active)
CCCC(CCC)C(N)=O,1.09 ± 0.093,0.95 ± 0.083,0.999 ± 0.023,1.08 ± 0.17,1.04 ± 0.12,0.983 ± 0.19,0.996 (active)
c1ccc(CCn2c(COc3ccccc3)nc3ccccc32)cc1,1.01 ± 0.16,0.987 ± 0.13,1.16 ± 0.16,1.21 ± 0.043,1.24 ± 0.16,1.34 ± 0.29,1.01 (active)
O=C(NCCn1nc(-c2ccccn2)c2c1CCCC2)c1c(F)cccc1Cl,1.12 ± 0.062,1.19 ± 0.12,0.921 ± 0.043,0.975 ± 0.049,1.1 ± 0.068,1.2 ± 0.26,1 (active)
CC(C)c1ccc2oc3nc(N)c(C(=O)O)cc3c(=O)c2c1,1.2 ± 0.16,1.23 ± 0.15,0.91 ± 0.052,0.858 ± 0.026,1.28 ± 0.32,1.16 ± 0.18,0.993 (active)
CCCCC1=NC2(CCCC2)C(=O)N1Cc1ccc(-c2ccccc2-c2nnn[nH]2)cc1 [Prestw-1736],1.21 ± 0.29,0.96 ± 0.057,0.952 ± 0.087,0.943 ± 0.034,1.22 ± 0.19,1.06 ± 0.18,1 (active)
Cc1nc(-c2ccc(S(=O)(=O)N3C4CCC3CC(Oc3cccnc3)C4)cc2)co1 (centres undefined),1 ± 0.093,1.08 ± 0.086,0.94 ± 0.051,1.04 ± 0.077,1.14 ± 0.087,1 ± 0.092,1.01 (active)
CCCCC(=O)N(Cc1ccc(-c2ccccc2-c2nn[nH]n2)cc1)[C@H](C(=O)O)C(C)C,1.04 ± 0.16,1.03 ± 0.15,0.903 ± 0.05,0.589 ± 0.054,0.855 ± 0.14,0.704 ± 0.12,0.996 (active)
Cc1nnc(NC(=O)c2ccccc2C(=O)O)s1,0.982 ± 0.13,0.969 ± 0.063,0.983 ± 0.051,1.11 ± 0.28,1.01 ± 0.055,1.04 ± 0.085,0.998 (active)
Cc1ccc(-c2cc(NC(=O)c3ccc([N+](=O)[O-])cc3)[nH]n2)cc1,1.43 ± 0.11,1.04 ± 0.059,1 ± 0.061,0.869 ± 0.066,1.78 ± 0.3,1.82 ± 0.13,0.971 (active)
COc1ccc(NC(=O)CN(c2ccc(C)c(C)c2)S(C)(=O)=O)cc1,0.831 ± 0.068,1.02 ± 0.061,1.07 ± 0.12,0.88 ± 0.046,1.46 ± 0.084,1.53 ± 0.14,0.998 (active)
COc1ccc(CCNC(=O)NCc2nn(C3CCCC3)c3c2CCCC3)cc1,0.854 ± 0.037,1.04 ± 0.12,1.12 ± 0.08,0.726 ± 0.057,1.13 ± 0.18,1.15 ± 0.27,0.983 (active)
O=c1cc(-c2ccccc2)oc2cc(O)c(O)c(O)c12,1.51 ± 0.5,1.09 ± 0.075,1.2 ± 0.15,0.649 ± 0.034,1 ± 0.15,0.967 ± 0.12,0.992 (active)
